The values below come from PubChem BioAssay AID602332 (National Center for Advancing Translational Sciences (NCATS), 2012).

Several values for one entry are separate records, joined by “and”; a condition that tells them apart may be missing. Identical values can stand only once. Among all 420,000 compounds or so, about 75 (0.02%) were called active. Calls come from the whole dose curve; as a rule, active = well fitted activation curve with a large enough effect; inconclusive = small, poorly fitted or top-dose-only effect; inactive = no such curve, though single readings can be large or run the other way. What follows is part of a selection rich in actives, with near analogues and random picks from the rest. The source holds several records for some structures; these can differ, active in one and inactive in another.
Potency is the fitted concentration of half-maximal effect.

The assay in a line: qHTS for Inducers of the Endoplasmic Reticulum Stress Response (ERSR) in Human Glioma: qHTS. For activation: % of control where 0% means no effect. Note: nearly all actives have a fitted effect of over 35% in size. To be noted: U87-MG GRP78 promoter luciferase reporter, 16 h; activation: active compounds read high. The source says:
Primary protein unfolding takes place for many diseases, including diabetes and hypoxia, , and triggers a reaction in the cells called ER stress response (ERSR). ). ERSR is designed as a repair mechanism, but ultimately leads to cell death via apoptosis if conditions triggering protein unfolding persist (1). The molecular clue to ERSR activation is the enhancement of the expression of key molecular chaperones, including the glucose regulated protein (GRP) 78. GRP78 is the main sensor for protein folding and the main actuator of the ERSR.
In a collaboration between the Southern Research Institute and the NIH Chemical Genomics Center, a cell based screen was developed that reliably uses GRP78 as a sensor to identify small molecules as inducers of ERSR. In resting conditions, GRP78 binds proteins and acts as a natural repressor. Once unfolded proteins are present in the ER, GRP78 releases some of the repressors and binds to the unfolded proteins. The release of the repressors executes the ERSR program. Using a human glioma cell line in a miniaturized, luminescent format, a high-throughput screen was developed to identify actuators of the ERSR.
(1) Soboloff, J. and S. A. Berger (2002). "Sustained ER Ca2+ depletion suppresses protein synthesis and induces activation-enhanced cell death in mast cells." J Biol Chem 277(16): 13812-20.
NIH Chemical Genomics Center [NCGC]
NIH Molecular Libraries Probe Centers Network [MLPCN]
Assay Submitter (PI): Maurizio Grimaldi, Southern Research Institute
Stable transfected human glioma cell line, U87-MG, are dispensed at density 1000 cells/well into Greiner white solid bottom 1536-well assay plates. Compounds are transferred via Kalypsys pin tool equipped with 1536-pin array (10nl slotted pins, V&P Scientific, San Diego, CA). The assay plates will be incubated for 16 hours and developed by adding appropriate quantities of the Promega Bright Glo reagent. The plates will be incubated at room temperature for 10 minutes prior to being transferred into a ViewLux high-throughput CCD imager (PerkinElmer), wherein end-point measurements of luminescence are acquired.
(Quantitative high-throughput screening tests each substance at several concentrations.)
As for `CN1CCc2nc(-c3ccccc3)c(-c3ccccc3)cc2C1`, the activation was -5.76% (inactive). As to `COC(=O)C1=C(C)N(Cc2ccccc2)C2=C3C(=O)N(c4ccccc4)C(=O)C3[C@@](O)(C(=O)OC)C(=O)N2C1c1ccccc1` (stereo partly specified), the activation is -1.87% (inactive) and -3.39% (inactive). Take `COc1ccccc1-c1ccc(C(=O)N(C)C(C)c2ccon2)c(N2CCN(c3ccccc3F)CC2)n1` (stereo unspecified): the activation was -4.71% (inactive).

As to `C[C@H]1CC[C@H](C(=O)O)N[C@@H]1c1ccc(C#Cc2ccccc2)cc1`, the activation was -4.8% (inactive). In the case of `C[C@H]1C[C@H]2[C@@H]3CCC4=CC(=O)C=C[C@]4(C)[C@@H]3C(=O)C[C@]2(C)[C@@]1(O)C(=O)CO`, the activation is -3.39% (inactive). For the molecule `COc1ccc(CN2CCC3(CCC(CNC(=O)c4ccco4)O3)CC2)cc1OC` (stereo unspecified), the activation was 0.172% (inactive). The same measure, in the same setting: as for `C[C@]12CC[C@@H]3C(=CCc4cc(O)ccc43)[C@@H]1CCC2=O`, the figure is 2.61% (inactive); as for `CC(C)(C)c1ccc(OC2C=CC(C#Cc3ccccc3)OC2CO)cc1` (stereo unspecified), -2.6% (inactive); as for `Cc1cc(-c2ccnc(-n3ncc(C(=O)NCCc4ccncc4)c3C)n2)c(C)s1`, -1.46% (inactive). Regarding `C[C@@H]1O[C@@H](OC[C@H]2O[C@@H](Oc3c(-c4cccc(O)c4O)oc4cc(O)cc(O)c4c3=O)[C@H](O)[C@@H](O)[C@@H]2O)[C@H](O)[C@H](O)[C@H]1O`, the activation was -4.32% (inactive). In the case of `COc1ccccc1C1CN(Cc2ccccc2O)Cc2ccccc2O1` (stereo unspecified), the activation is -2.43% (inactive).

Take `Cc1cnc(C(=O)N2CCOc3ccc(CN4CCCC(C(=O)c5cccnc5)C4)cc3C2)[nH]1` (stereo unspecified): the activation was -3.36% (inactive). Still for that read-out and setting: to `COc1ccc(CN(C)CCn2cc(C(=O)N3CCSCC3)nn2)cc1C` belongs -2.77% (inactive); to `COC(=O)c1c(OCc2ccc(F)cc2)cc(=O)n2c1CCN(Cc1ccc3cccnc3c1)CC2`, -4.1% (inactive). `CCOc1ccc(S(=O)(=O)Nc2cccc(C(=O)NCC3(N4CCCCC4)CCCCC3)c2)cc1`: the Potency is 15.8 µM (active). As for `COc1ccc2c(c1)CCc1cnc(-n3ncc(C(=O)NCc4cccnc4)c3C3CC3)nc1-2`, the activation is -2.79% (inactive).

As to `COCC1CCCN(Cc2ccc3c(c2)CN(C(=O)c2ccnn2C)CCO3)C1` (stereo unspecified), the activation is -2.07% (inactive). With `Cn1nccc1C(=O)NCC1CCC2(CCN(Cc3c(O)ccc4ccccc34)CC2)O1` (stereo unspecified), the activation is -1.48% (inactive). Regarding `CN(C)c1ccc(/C=C/c2sc3ccccc3[n+]2CCCCBr)cc1`, the activation was -6.95% (inactive). For the molecule `O=C(NCC1(N2CCCCC2)CCCCC1)c1cccc(S(=O)(=O)Nc2ccccc2Cl)c1`, the activation was -4.77% (inactive). On to `C(=Nc1ccc(/C=C/c2ccnc3ccccc23)cc1)Nc1ccc(/C=C/c2ccnc3ccccc23)cc1`, for which the activation was -10.1% (inactive). Still for that read-out and setting: as for `C[C@@H](c1ccccc1)N1C(=O)[C@H]2[C@H]3[C@H](O)[C@H](O)C/C(=N/OC[C@@H](O)COCc4ccco4)[C@@H]3CC[C@@H]2C1=O`, the figure is -4.31% (inactive). `CCC1CN(CCNC(=O)c2cccc(C)n2)Cc2cc(OC)ccc2O1` (stereo unspecified): the activation is -0.701% (inactive).

On to `CC(C)[C@@H](OCc1ccccc1)[C@H](C)/C=N\OC[C@@H](C)[C@H](OCc1ccccc1)C(C)C`, for which the activation was -2.4% (inactive).

With `N#Cc1ccccc1-c1ccc2ncnc(NCc3cccnc3)c2c1`, the activation was -2.79% (inactive). For `CCC1CN(CCNC(=O)c2cccnc2C)Cc2cc(OC)ccc2O1` (stereo unspecified), the activation is -0.134% (inactive). For `CN(C)c1ccc(/C=C/c2sc3ccccc3[n+]2C)cc1`, the activation was -8.55% (inactive). Consider `O=C1[C@H]2[C@H]3[C@H](O)[C@H](O)C/C(=N/OCc4ccccc4)[C@H]3CC[C@@H]2C(=O)N1Cc1ccccc1`, for which the activation is -3.44% (inactive). On the same count and under the same terms, to `COc1ccnc(C[S@@](=O)[C@@H]2Nc3ccc(OC(F)F)cc3N2)c1OC` belongs -1.51% (inactive); to `CCOC(=O)N/N=C1/C[C@@H](O)[C@@H](O)[C@@H]2[C@@H]3C(=O)N(CC)C(=O)[C@H]3CC[C@H]12`, -5.32% (inactive).

For `Cc1c(O)cc2c(c1C)O[C@](C)(CCC[C@H](C)CCC[C@H](C)CCCC(C)C)CC2`, the activation is -2.5% (inactive). On the same count and under the same terms, as for `COc1ccccc1C(=O)N[C@@H]1c2ccccc2C2(CCN(C(=O)c3csnn3)CC2)[C@H]1OC`, the figure is 0.874% (inactive); as for `O=C(c1cccc(F)c1)N1CCC2(CCCN(Cc3ccncc3)C2)CC1`, -4.07% (inactive).

In the case of `COc1cc(=O)n2c(c1C(=O)N(C)Cc1nonc1C)CCN(C(=O)c1ccc(C)cc1C)CC2`, the activation was -4.93% (inactive).

Turning to `N#C/C(=C\c1ccc(O)c(O)c1)C(N)=O`, the activation was -0.645% (inactive) and -1.72% (inactive).

On to `COc1ccc(C2CC(=O)c3c(O)cc(OC4OC(COC5OC(C)C(O)C(O)C5O)C(O)C(O)C4O)cc3O2)cc1O` (stereo unspecified), for which the activation was -4.13% (inactive). Take `CCS(=O)(=O)Nc1cc(C(=O)N2C[C@@H](C)O[C@@H](C)C2)c2c(c1)nc(-c1ccccc1)n2C`: the activation was -5.69% (inactive). Regarding `O=C(CCN1Cc2ccccc2OC(c2ccccc2)C1)N[C@@H]1CS(=O)(=O)C[C@H]1O` (stereo partly specified), the activation is -4.81% (inactive). With `C=COC(=O)N1CCN(/[N+]([O-])=N/Oc2ccc([N+](=O)[O-])cc2[N+](=O)[O-])CC1`, the activation is -11% (inactive). Regarding `Cc1cccc(CNc2ccnc(-c3cccnc3)n2)c1`, the activation was 6.2% (inactive).

For `CC(C)CN1CCc2nc(-c3ccccc3)c3c(c2C1)COC(C)C3` (stereo unspecified), the activation is -2.93% (inactive). As to `COC(=O)NC(c1ccccc1)[C@]1(C(C)=O)CCCC1=O` (stereo partly specified), the activation was -3.63% (inactive). On the same count and under the same terms, to `CCCNC(=O)OC[C@@H]1O[C@H](c2ccccc2)C=C[C@@H]1Oc1ccc(OC)cc1` belongs -2.78% (inactive); to `CC(=O)OCC1OC(C#Cc2ccccc2Cl)C=CC1OC(C)=O` (stereo unspecified), -1.79% (inactive); to `COc1ccc(/C=C/NC(=O)Cc2ccc(OC)c(OC)c2)cc1`, 0.885% (inactive) and -3.87% (inactive). With `COCc1c(C(=O)NC2CCCCC2)cnn1-c1nccc(-c2ccccc2OC)n1`, the activation was 0.854% (inactive). Take `O=C(C[n+]1ccncc1)c1ccc2c(c1)CCCC2`: the activation is -0.663% (inactive). On to `CCC1(C2CCN(Cc3cccnc3)CC2)NC(=O)N(CC2COc3ccccc3O2)C1=O` (stereo unspecified), for which the activation is -3.69% (inactive). Regarding `FC(F)(F)c1cccc(-c2cn[nH]c2C2CCCN(Cc3cccn3-c3ccccn3)C2)c1` (stereo unspecified), the activation was -5.05% (inactive).

On to `Cc1cc(-c2ccnc(-n3ncc(C(=O)NC(C)(C)CO)c3C3CC3)n2)c(C)s1`, for which the activation is -3.21% (inactive).

For the molecule `CC(=O)/C(C)=N\O`, the activation is -3.3% (inactive). As to `CC(C)C(=O)NC(C)c1nnc2n1CCN(Cc1cccc3ncccc13)CC2` (stereo unspecified), the activation is -2.92% (inactive). Still for that read-out and setting: to `CC1=C(/C=C/C(C)=C/C=C/C(C)=C/C=C/C=C(C)/C=C/C=C(C)/C=C/C(=O)[C@]2(C)C[C@@H](O)CC2(C)C)C(C)(C)C[C@H](O)C1` belongs -0.817% (inactive); to `COc1cccc(-c2cc(=O)c3cc(NC(=O)c4ccc(C)cc4)ccc3[nH]2)c1`, -1.6% (inactive); to `CC[C@H](C)[C@H](NC(=O)[C@H](Cc1cnc[nH]1)NC(=O)[C@@H](N)CCC(=O)O)C(=O)N1CCC[C@H]1C(=O)N[C@@H](C)C(=O)O`, -2.54% (inactive). Turning to `CC1(C)OC(C(O)(c2ccccc2)c2ccccc2)C(C(O)(c2ccccc2)c2ccccc2)O1` (stereo unspecified), the activation is -4.02% (inactive).

With `CCC1CN(CCNC(=O)c2ccsc2)Cc2cc(OC)ccc2O1` (stereo unspecified), the activation was -2.11% (inactive). Regarding `CN(C)C(=O)[C@@H]1C[C@@H](Sc2nc3ccccc3[nH]2)CN1Cc1ccc(Cl)cc1`, the activation was -3.23% (inactive). As to `O=c1cc(-c2ccc(O)c(O)c2)oc2cccc(O)c12`, the activation was -2.34% (inactive). In the case of `COc1cc([C@@H]2c3cc4c(cc3[C@@H](O[C@@H]3O[C@@H]5CO[C@@H](C)O[C@H]5[C@H](O)[C@H]3O)[C@H]3COC(=O)[C@H]23)OCO4)cc(OC)c1OP(=O)(O)O`, the activation is -3.95% (inactive). As for `O=c1c(CN2CCOc3ccc(CN4CCC(Oc5cccnc5)CC4)cc3C2)coc2ccccc12`, the activation was -1.61% (inactive).

Turning to `N#C/C(=C\c1ccc(O)c(O)c1)C(=O)NCc1ccccc1`, the Potency is 25.1 µM (active); the activation is 7.31% (inactive) and 13.4% (inactive) and 3.72% (inactive). Regarding `O=S(O)CNc1ccc(S(=O)(=O)c2ccc(NCS(=O)O)cc2)cc1`, the activation was -4.53% (inactive). On to `O=C(c1cn(CC2CCCN(Cc3cc4ccccc4s3)C2)nn1)N1CCCC1` (stereo unspecified), for which the activation is -4.62% (inactive).

In the case of `COc1ccc(F)c(CN2CCC3(CCC(CNC(=O)c4ccn(C)n4)O3)CC2)c1` (stereo unspecified), the activation is -4.54% (inactive).
